Records with an inconclusive call do not appear. Activity calls are given as the source filed them. Calls come from the whole dose curve; as a rule, active = well fitted curve in the direction sought with a large enough effect in the repeat runs; inconclusive = weak or mixed curves; inactive = no such curve, though single readings can be large; an effect the other way counts as inactive or inconclusive.
Key:
[1] = A CellTox Green Cytotoxicity Assay to monitor cytotoxicity in HEK293 cells - 40 hour (AID 1224871); note: nearly all actives have a fitted effect of over 45% in size
How it was run: (§1)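 Tox21 screen in HEK293: membrane-impermeant cyanine dye fluoresces on binding dead-cell DNA; compound pinned 5 h post-seeding, plates held at 37 C, signal read repeatedly through 40 h.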

[2] = qHTS RealTime-Glo MT Cell Viability Assay in HEK293 cells - 16 hour (AID 1224872); note: top concentration of the series differs between compounds; nearly all actives have a fitted effect of over 50% in size
How it was run: (§2)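 Cells + reagent dispensed (600 cells/well, HEK293) → 5 h at 37 C/5% CO2 → 23 nL compound in DMSO pinned → 40 h at 37 C → luminescence read at 0, 8, 16, 24, 32, 40 h.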

[3] = qHTS RealTime-Glo MT Cell Viability Assay in HepG2 cells - 8 hour (AID 1224873); note: nearly all actives have a fitted effect of over 55% in size
How it was run: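 Real-time viability: cells seeded at 600 per well together with NanoLuc and cell-permeant prosubstrate, compounds added after 5 h incubation. Luminescence tracked at 0, 8, 16, 24, 32 and 40 h of exposure.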

[4] = qHTS RealTime-Glo MT Cell Viability Assay in HEK293 cells - 40 hour (AID 1224874); settings: RealTime-Glo luminescence; max response: hits give low values; note: nearly all actives have a fitted effect of over 50% in size
How it was run: (§3)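 HEK293 + NanoLuc + prosubstrate, 600 cells/well; 5 h, 37 C/5% CO2; compound 23 nL in DMSO by pintool; 37 C; luminescence read at 0, 8, 16, 24, 32 and 40 h time points.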

[5] = A CellTox Green Cytotoxicity Assay to monitor cytotoxicity in HEK293 cells - 24 hour (AID 1224875); note: series mostly up to about 77 µM; nearly all actives have a fitted effect of over 45% in size
How it was run: as §1

[6] = A CellTox Green Cytotoxicity Assay to monitor cytotoxicity in HepG2 cells - 16 hour (AID 1224876); note: nearly all actives have a fitted effect of over 45% in size
How it was run: (§4)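 Measurements at 0, 8, 16, 24, 32 and 40 h of treatment captured CellTox Green fluorescence in HepG2 cells that had been co-plated with reagent and preincubated 5 h at 37 C/5% CO2.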

[7] = qHTS RealTime-Glo MT Cell Viability Assay in HepG2 cells - 32 hour (AID 1224877); note: nearly all actives have a fitted effect of over 55% in size
How it was run: (§5)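 Real-time, nonlytic viability: 600 HepG2 cells/well mixed with NanoLuc enzyme plus prosubstrate; 5 h settle, compound (DMSO) added by pintool; luminescence monitored over 40 h at 37 C.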

[8] = A CellTox Green Cytotoxicity Assay to monitor cytotoxicity in HepG2 cells - 24 hour (AID 1224878); note: nearly all actives have a fitted effect of over 45% in size
How it was run: as §4

[9] = qHTS RealTime-Glo MT Cell Viability Assay in HEK293 cells - 0 hour (AID 1224880)
How it was run: as §3

[10] = A CellTox Green Cytotoxicity Assay to monitor cytotoxicity in HEK293 cells - 32 hour (AID 1224881); note: nearly all actives have a fitted effect of over 40% in size
How it was run: as §1

[11] = A CellTox Green Cytotoxicity Assay to monitor cytotoxicity in HepG2 cells - 0 hour (AID 1224882); note: nearly all actives have a fitted effect of over 35% in size
How it was run: as §4

[12] = A CellTox Green Cytotoxicity Assay to monitor cytotoxicity in HepG2 cells - 32 hour (AID 1224883); note: nearly all actives have a fitted effect of over 50% in size
How it was run: as §4

[13] = A CellTox Green Cytotoxicity Assay to monitor cytotoxicity in HEK293 cells - 8 hour (AID 1224884); note: nearly all actives have a fitted effect of over 35% in size
How it was run: as §1

[14] = qHTS RealTime-Glo MT Cell Viability Assay in HepG2 cells - 16 hour (AID 1224885); note: nearly all actives have a fitted effect of over 50% in size
How it was run: as §5

[15] = qHTS RealTime-Glo MT Cell Viability Assay in HEK293 cells - 24 hour (AID 1224886)
How it was run: as §2

[16] = qHTS RealTime-Glo MT Cell Viability Assay in HEK293 cells - 8 hour (AID 1224887)
How it was run: as §3

[17] = A CellTox Green Cytotoxicity Assay to monitor cytotoxicity in HEK293 cells - 16 hour (AID 1224888); note: nearly all actives have a fitted effect of over 35% in size
How it was run: as §1

[18] = A CellTox Green Cytotoxicity Assay to monitor cytotoxicity in HepG2 cells - 8 hour (AID 1224890); note: nearly all actives have a fitted effect of over 45% in size
How it was run: as §4

[19] = A CellTox Green Cytotoxicity Assay to monitor cytotoxicity in HepG2 cells - 40 hour (AID 1224879); note: nearly all actives have a fitted effect of over 40% in size
How it was run: as §4

[20] = qHTS RealTime-Glo MT Cell Viability Assay in HepG2 cells - 0 hour (AID 1224889); note: nearly all actives have a fitted effect of over 50% in size
How it was run: as §5
% is set by controls: 0 for no effect and ±100 for the full control effect.

CCN(CCO)CCO
inactive: Potency [1] | Potency [2] | outcome [3] | max response [4] 4.13% | Potency [5] | Potency [6] | Potency [7] | Potency [8] | outcome [9] | Potency [10] | outcome [11] | Potency [12] | Potency [13] | Potency [14] | Potency [15] | Potency [16] | Potency [17] | Potency [18]

COP(=O)(O)OC
inactive: Potency [1] | Potency [2] | outcome [3] | max response [4] -2.51% | Potency [5] | Potency [6] | Potency [7] | Potency [8] | outcome [9] | Potency [10] | outcome [11] | Potency [12] | Potency [13] | Potency [14] | Potency [15] | Potency [16] | Potency [17] | Potency [18]

C=C(Cl)CCl
inactive: Potency [1] | Potency [2] | outcome [3] | max response [4] -1.15% | Potency [5] | Potency [6] | Potency [7] | Potency [19] | outcome [9] | Potency [10] | outcome [11] | Potency [12] | Potency [13] | Potency [14] | Potency [15] | Potency [17] | outcome [20] | Potency [18]

BrCc1ccc(Br)cc1
inactive: Potency [1] | Potency [2] | outcome [3] | max response [4] 4.4% | Potency [5] | Potency [6] | Potency [7] | Potency [19] | Potency [10] | outcome [11] | Potency [12] | Potency [13] | Potency [15] | Potency [16] | Potency [17] | outcome [20] | Potency [18]

N=C(N)[Se]
inactive: Potency [1] | Potency [2] | outcome [3] | max response [4] -7.73% | Potency [5] | Potency [6] | Potency [7] | outcome [9] | Potency [10] | outcome [11] | Potency [12] | Potency [13] | Potency [14] | Potency [15] | Potency [17] | outcome [20] | Potency [18]

CCCCCCCCSC(=O)Oc1cc(Cl)nnc1-c1ccccc1
inactive: Potency [1] | Potency [2] | outcome [3] | max response [4] 6.25% | Potency [5] | Potency [6] | Potency [7] | Potency [19] | outcome [9] | Potency [10] | outcome [11] | Potency [12] | Potency [13] | Potency [14] | Potency [15] | Potency [16] | Potency [17] | outcome [20] | Potency [18]

CCOC(=O)CCl
inactive: Potency [1] | Potency [2] | outcome [3] | max response [4] 14.4% | Potency [5] | Potency [6] | Potency [7] | Potency [19] | Potency [10] | outcome [11] | Potency [12] | Potency [14] | Potency [15] | Potency [16] | Potency [17] | outcome [20] | Potency [18]

C1CN2CCC1CC2
inactive: Potency [1] | Potency [2] | outcome [3] | max response [4] 0.665% | Potency [5] | Potency [6] | Potency [7] | Potency [19] | Potency [10] | outcome [11] | Potency [12] | Potency [13] | Potency [14] | Potency [15] | outcome [20] | Potency [18]

ClCCCCl
inactive: Potency [1] | Potency [2] | outcome [3] | max response [4] 9.81% | Potency [5] | Potency [6] | Potency [7] | Potency [19] | Potency [10] | outcome [11] | Potency [12] | Potency [13] | Potency [14] | Potency [15] | Potency [16] | Potency [17] | outcome [20] | Potency [18]

N[C@@H]1C[C@H]1c1ccccc1
inactive: Potency [1] | Potency [2] | outcome [3] | max response [4] 1.46% | Potency [5] | Potency [6] | Potency [7] | outcome [9] | Potency [10] | outcome [11] | Potency [12] | Potency [13] | Potency [14] | Potency [15] | Potency [16] | Potency [17] | outcome [20] | Potency [18]

CCC(C(N)=O)N1CCCC1=O (centres undefined)
inactive: Potency [1] | Potency [2] | outcome [3] | max response [4] 6.54% | Potency [5] | Potency [6] | Potency [7] | Potency [19] | outcome [9] | Potency [10] | Potency [12] | Potency [13] | Potency [14] | Potency [15] | Potency [17] | outcome [20] | Potency [18]

O=C(Cl)OCc1ccccc1
inactive: Potency [1] | Potency [2] | outcome [3] | max response [4] 10.6% | Potency [5] | Potency [6] | Potency [7] | Potency [19] | outcome [9] | Potency [10] | outcome [11] | Potency [12] | Potency [13] | Potency [14] | Potency [15] | Potency [16] | Potency [17] | outcome [20] | Potency [18]

O=c1[nH]c2ccccc2n1C1CCNCC1
inactive: Potency [1] | Potency [2] | outcome [3] | max response [4] 2.11% | Potency [5] | Potency [6] | Potency [7] | Potency [19] | outcome [9] | Potency [10] | outcome [11] | Potency [12] | Potency [13] | Potency [15] | Potency [16] | Potency [17] | outcome [20] | Potency [18]

O=S1(=O)OCCO1
inactive: Potency [1] | Potency [2] | outcome [3] | max response [4] 4.27% | Potency [5] | Potency [6] | Potency [7] | Potency [19] | outcome [9] | Potency [10] | outcome [11] | Potency [12] | Potency [13] | Potency [14] | Potency [15] | Potency [16] | Potency [17] | Potency [18]

Cc1cccc2sc3nncn3c12
inactive: Potency [1] | Potency [2] | outcome [3] | max response [4] 22% | Potency [5] | Potency [6] | Potency [7] | Potency [19] | outcome [9] | Potency [10] | outcome [11] | Potency [15] | outcome [20] | Potency [18]

CCCCCCC1CCOC1=O (centres undefined)
inactive: Potency [1] | Potency [2] | outcome [3] | max response [4] -0.816% | Potency [5] | Potency [6] | Potency [7] | Potency [19] | outcome [9] | Potency [10] | outcome [11] | Potency [12] | Potency [14] | Potency [15] | Potency [16] | Potency [17] | outcome [20] | Potency [18]

CC(C)(N)Cc1ccc(Cl)cc1
inactive: Potency [1] | Potency [2] | outcome [3] | max response [4] 6.61% | Potency [5] | Potency [6] | Potency [7] | Potency [19] | outcome [9] | Potency [10] | outcome [11] | Potency [12] | Potency [13] | Potency [14] | Potency [15] | Potency [16] | Potency [17] | outcome [20] | Potency [18]
